These results are taken from PubChem BioAssay (NCATS).

Results filed as inconclusive are left out. A number with no mark means an inactive call. Calls follow the shape of the dose curve; as a rule, active = well fitted curve in the direction sought with a large enough effect; inconclusive = small, poorly fitted or top-dose-only effect, or another doubt; inactive = no such curve, though single readings can be large or run the other way.
% is scaled to controls: 0 for no effect and ±100 for the full control effect.

A short description of the test: qHTS Assay for Identifying Gametocytocidal Compounds (AID 743244).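 Also: actives lower the fluorescent signal which means gametocytes are killed.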 The conditions noted are these: P. falciparum 3D7 stage III-V gametocytes, alamarBlue, 72 h; max response: active compounds read low. Put shortly:
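A resazurin-based viability read-out was applied to mature P. falciparum gametocytes: 72 h compound treatment, then 24 h dye incubation, with falling fluorescence signalling gametocytocidal effect.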
Background: qHTS replaces the single test concentration by a dilution series.
For the compound `NC[C@@H]1O[C@H](O[C@H]2[C@@H](O)[C@H](O[C@@H]3[C@@H](O)[C@H](N)C[C@H](N)[C@H]3O[C@H]3O[C@H](CO)[C@@H](O)[C@H](O)[C@H]3N)O[C@@H]2CO)[C@H](N)[C@@H](O)[C@@H]1O`, the max response is 20.3%.

On to `CO/N=C(\C(=O)N[C@@H]1C(=O)N2C(C(=O)O)=C(C[N+]3(C)CCCC3)CS[C@H]12)c1csc(N)n1`, for which the max response is 15.9%.

On to `O=C(O)c1cc(O)c2c(c1)[C@H]([C@H]1c3cc(C(=O)O)cc(O)c3C(=O)c3c(O[C@@H]4O[C@H](CO)[C@@H](O)[C@H](O)[C@H]4O)cccc31)c1cccc(O[C@@H]3O[C@H](CO)[C@@H](O)[C@H](O)[C@H]3O)c1C2=O`, for which the max response was -8.85%.

Turning to `CCN(CC)CCC(=O)N1c2ccccc2Sc2ccc(Cl)cc21`, the max response was 2.51%.

With `NC(=S)NS(=O)(=O)c1ccc(N)cc1`, the max response was 5.02%.

On to `CC(O)CN(C)C` (stereo not drawn), for which the max response is -6.61%.

Turning to `CC(CC=O)CCCC(C)(C)O` (stereo not drawn), the max response was 6.46%.

Turning to `NC(=O)OC[C@@H]1[C@H](NC(=O)/C(=N\OCC(=O)O)c2csc(N)n2)C(=O)N1S(=O)(=O)O`, the max response was -1.55%.

As to `C=O`, the max response is 20.4%.

`O=C1c2ccccc2CN2C(=O)c3ccccc3CN12`: the max response was 10.5%.

On to `C[S+](C)CCC(N)C(=O)O` (stereo not drawn), for which the max response is 3.96%.

`CN1CCC(OC(=O)C(Oc2ccc(Cl)cc2)Oc2ccc(Cl)cc2)CC1`: the max response was 32.5%.

For the compound `O=C(Cc1cccs1)N[C@@H]1C(=O)N2C(C(=O)[O-])=C(C[n+]3ccccc3)CS[C@H]12`, the max response was 7.46%.

For the compound `COC(=O)[C@H]1[C@H]2C[C@@H]3c4[nH]c5cc(OC)ccc5c4CCN3C[C@H]2C[C@H](OC)[C@@H]1OC`, the max response is 15%.

Turning to `Cc1cc(C)c(NC(=O)C[C@H](CC(=O)O)c2cccc3ccccc23)c(C(=O)N2CCC3(CCCC3)CC2)c1`, the max response is -8.09%.

For `CCCCCCCCCCCCCCCC(=O)OC[C@@H](O)[C@H]1OC[C@H](O)[C@H]1O`, the max response is -10.2%.

With `O=C(O)COc1ccccc1/C=N/NC(=O)c1ccncc1`, the max response is 1.32%.

As for `C[C@H](N)C(=O)N[C@@H](C)P(=O)(O)O`, the max response was 2.87%.

Consider H-RKDVY-OH, for which the max response is -13.7%.

Turning to `O=C(O)/C=C/c1ccccc1`, the max response was 0.36%.

As for `O=[N+]([O-])c1c(Cl)cccc1-c1c[nH]cc1Cl`, the max response was 0.263%.

Turning to `Nc1nc(=O)n([C@@H]2CS[C@H](CO)O2)cc1F`, the max response is 4.32%.

For `CC(/C=C/C=C(\C)C(=O)O[C@@H]1O[C@H](CO[C@@H]2O[C@H](CO)[C@@H](O)[C@H](O)[C@H]2O)[C@@H](O)[C@H](O)[C@H]1O)=C\C=C\C=C(C)\C=C\C=C(/C)C(=O)O[C@@H]1O[C@H](CO[C@@H]2O[C@H](CO)[C@@H](O)[C@H](O)[C@H]2O)[C@@H](O)[C@H](O)[C@H]1O`, the max response is 5.1%.

`CC(C)(CO)[C@@H](O)C(=O)NCCC(=O)NCCSSCCNC(=O)CCNC(=O)[C@H](O)C(C)(C)CO`: the max response was 8.29%.

`CCCC(=O)O`: the max response was -0.429%.

`O=C[C@H](O)[C@@H](O)[C@@H](O)[C@H](O)CO`: the max response was -6.65%.

Turning to `CC(=O)OCC1=C(C(=O)O)N2C(=O)[C@@H](NC(=O)Cc3ccccc3)[C@H]2SC1`, the max response was 7.9%.

On to `C=C1c2c(Cl)ccc(O)c2C(O)=C2C(=O)[C@]3(O)C(O)=C(C(N)=O)C(=O)[C@@H](N(C)C)[C@@H]3[C@@H](O)[C@H]12`, for which the max response is 2.94%.

Consider `C[C@]12CC[C@@H]3c4ccc(O)cc4CC[C@H]3[C@@H]1CC[C@@H]2OP(=O)(O)O`, for which the max response was -0.293%.

Regarding `C=CCOc1ccc(CC(=O)O)cc1Cl`, the max response is 22.7%.

For the compound `CCN(CC)CCOc1ccc2nc(N(C)C)sc2c1`, the max response is -4.7%.

In the case of `C=CC[N@@+]12CC[C@@]34c5ccccc5N5/C=C6/[C@H]7C[C@H]8[C@@]9(CC[N@@+]8(CC=C)C/C7=C/CO)c7ccccc7N(/C=C(/[C@@H](C[C@@H]31)/C(=C\CO)C2)[C@H]54)[C@@H]69`, the max response is 4.55%.

For `CO[C@H]1C[C@@H]2CC[C@@H](C)[C@@](O)(O2)C(=O)C(=O)N2CCCC[C@H]2C(=O)O[C@H]([C@H](C)C[C@@H]2CC[C@@H](OC(=O)C(C)(CO)CO)[C@H](OC)C2)CC(=O)[C@H](C)/C=C(\C)[C@@H](O)[C@@H](OC)C(=O)[C@H](C)C[C@H](C)/C=C/C=C/C=C/1C`, the max response is -3.38%.

With `Cn1c(=O)c2c(ncn2CCOC(=O)C(C)(C)Oc2ccc(Cl)cc2)n(C)c1=O`, the max response was 17.7%.

For the compound `Cc1ccc(C(C)(C)c2ccc(C)cc2)cc1`, the max response is 17%.

Turning to `NC(=O)[C@@H]1C[C@]2(NC(=O)NC2=O)c2cc(F)ccc2O1`, the max response is -13.1%.

For the compound `CC(C)CN(C[C@@H](O)[C@H](Cc1ccccc1)NC(=O)O[C@@H]1CCOC1)S(=O)(=O)c1ccc(N)cc1`, the max response is 12.1%.

As for `C=N[C@@H](C(=O)N[C@@H]1C(=O)N2[C@@H]1SC(C)(C)[C@@H]2C(=O)O)c1ccccc1`, the max response was -0.476%.
